What is called AC50 is the midpoint of the concentration-response curve, whichever way the signal moves.

This is an account of results in PubChem BioAssay.

Experiment [1] in a line: growth inhibition of DIPG glioma cells, dose response, cell-based, SU-DIPG-XIII, MIPE5.0, CellTiter-Glo, qHTS (AID 1347064).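 For AC50: cells exposed to compound for 48 hours before the viability read.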 The following applies: SU-DIPG-XIII viability, CellTiter-Glo ATP luminescence. (In ATP-based viability assays light output follows the ATP content of the culture.)
Experiment [2] can be described thus: SU-DIPG-VI glioma cell viability, MIPE4.0 library, CellTiter-Glo luminescence, qHTS (AID 1347066; cut-off not given, nearly all actives have AC50 up to about 30 µM;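 note: cells exposed to compound for 48 hours before readout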). The following applies: CellTiter-Glo ATP luminescence.
Experiment [3] can be described thus: SU-DIPG-XXV glioma cell viability, MIPE5.0 library, qHTS (AID 1347068; cut-off not given, nearly all actives have IC50 up to about 30 µM). (In general: qHTS replaces the single test concentration by a dilution series.)
Experiment [4] in a line: sensitizers of A549 cells to miR-34 induction, primary screen, imaging, A549 dox-inducible miR-34, nuclei and caspase counts (AID 1347080;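 active = compounds whose cell count with miR-34 switched on is under 0.7 times the count with it off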). The following applies: A549 miR-34 inducible, Hoechst nuclei count, 48 h.
A short description of experiment [5]: survival rescue of mitochondrial mutant cells in low glucose, primary screen, MELAS cybrids, Rieske KO mouse fibroblasts, CellTiter-Glo (AID 1508586;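 active = mean z-score across replicates of 1.96 or higher in either the MELAS or the Rieske mutant cell line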;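 note: z relative to plate mean and SD of compound and empty wells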).
Experiment [6] in a line: JHH-DIPG-1 glioma cell viability, MIPE5.0 library, CellTiter-Glo luminescence, qHTS (AID 1347067; cut-off not given, nearly all actives have AC50 up to about 26 µM;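 note: cells exposed to compound for 48 hours before readout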). The following applies: JHH-DIPG-1 glioma viability, CellTiter-Glo ATP luminescence.
Experiment [7] can be described thus: viability loss in pontine glioma line – cell-based, SU-DIPG-XXV, MIPE5.0, CellTiter-Glo, qHTS, dose response (AID 1347065; cut-off not given, nearly all actives have AC50 up to about 26 µM;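 note: cells exposed to compound for 48 hours before ATP readout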). The following applies: CellTiter-Glo ATP luminescence.
Setting [8] is: stronger effect = lower value, cell number ratio, induced over uninduced.
The mark [9] stands for this setting: measured here: relative caspase fold change +Dox/-Dox.
[10] abbreviates: measured here: total cells with miR-34 induction, stronger effect = lower value.
Where [11] appears, read: measured here: total cells without miR-34 induction.
The mark [12] stands for this setting: MELAS cybrid survival, CellTiter-Glo 48 h, stronger effect = higher value.
Setting [13] is: Rieske KO mouse fibroblast survival, CellTiter-Glo 72 h.

Results filed as inconclusive are left out. The source made the active and inactive calls. Unless noted, no cut-off is given here; in the data, nearly all actives have AC50 up to about 23 µM.

Regarding `CCCS(=O)(=O)Nc1ccc(F)c(C(=O)c2c[nH]c3ncc(Cl)cc23)c1F`, the compound was called inactive in experiment [1], in experiment [2] and in experiment [3]. In addition, the fold change in experiment [4] (setting [8]) is 0.766 (inactive); in experiment [4] (setting [9]), 1.15. Moreover, the values for the cell count in experiment [4] (setting [10]) and in experiment [4] (setting [11]) were 4220 and 5520, respectively. In addition, the figures for the z-score in experiment [5] (setting [12]) and in experiment [5] (setting [13]) were -0.49 (inactive) and 0.575, respectively.

For the compound `CC1(N)CCN(c2cccnc2NC(=O)c2nc(-c3ncccc3C(F)(F)F)cnc2N)CC1`, the outcome in experiment [1] and in experiment [6] was inactive.

With `Nc1ncnc2c1nc(Cl)n2[C@@H]1O[C@H](CO)[C@@H](O)[C@H]1O`, the AC50 in experiment [1] is 16.6 µM (active); in experiment [2], 23.5 µM (active). The compound was called inactive in experiment [3].

For the compound `O=C(NNc1ccccc1)c1ccncc1`, the compound was classed as inactive in experiment [1], in experiment [7] and in experiment [3]. For the same compound, the fold change in experiment [4] (setting [8]) is 0.922 (inactive); in experiment [4] (setting [9]), 0.452. The figures for the cell count in experiment [4] (setting [10]) and in experiment [4] (setting [11]) were 7960 and 8630, respectively. Moreover, the z-score is -0.433 (inactive) in experiment [5] (setting [12]) and -1.65 in experiment [5] (setting [13]).

Turning to `Nc1nc2c(c(=O)[nH]1)N1CN(c3ccc(C(=O)N[C@@H](CCC(=O)O)C(=O)O)cc3)CC1CN2` (stereo not given in full), the outcome in experiment [1] and in experiment [6] was inactive.
